The results in this text go back to PubChem BioAssay AID1671190 (National Center for Advancing Translational Sciences (NCATS), 2021).

Molecules are shown by their SMILES. The campaign covered roughly 580,000 compounds. About 6,100 (1.1%) were called active. Inconclusive results (about 15%) are left out. This is one part of a sample in which actives are shown more often than they occur. Calls come from the whole dose curve; as a rule, active = well fitted inhibition curve with a large enough effect; inconclusive = small, poorly fitted or top-dose-only effect, or another doubt; inactive = no such curve, though single readings can be large or run the other way.
% is set by controls: 0 for no effect and ±100 for the full control effect; potency is the fitted concentration of half-maximal effect.

The target in this assay is Polyunsaturated fatty acid lipoxygenase ALOX12 (Homo sapiens) (UniProt P18054). Nature of the assay: Primary qHTS assay for inhibitors of human arachidonate 12S-lipoxygenase (ALOX12): Round 2. The following applies: purified 12hLO, xylenol orange hydroperoxide absorbance; series mostly up to 108 µM; activity change, negative = inhibition: at the top concentration. In short, it runs like this: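 Purified human 12hLO at 150 nM in 25 mM Hepes, 0.01% Triton X-100, pH 7.0, preincubated 15 min at room temperature with compound. Reaction started with 40 uM arachidonic acid, 30 min at room temperature. Hydroperoxide measured by Fe-xylenol orange, 573/405 nm absorbance ratio.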
Chain of Polyunsaturated fatty acid lipoxygenase ALOX12 (Homo sapiens) (P18054 whole entry, looked up): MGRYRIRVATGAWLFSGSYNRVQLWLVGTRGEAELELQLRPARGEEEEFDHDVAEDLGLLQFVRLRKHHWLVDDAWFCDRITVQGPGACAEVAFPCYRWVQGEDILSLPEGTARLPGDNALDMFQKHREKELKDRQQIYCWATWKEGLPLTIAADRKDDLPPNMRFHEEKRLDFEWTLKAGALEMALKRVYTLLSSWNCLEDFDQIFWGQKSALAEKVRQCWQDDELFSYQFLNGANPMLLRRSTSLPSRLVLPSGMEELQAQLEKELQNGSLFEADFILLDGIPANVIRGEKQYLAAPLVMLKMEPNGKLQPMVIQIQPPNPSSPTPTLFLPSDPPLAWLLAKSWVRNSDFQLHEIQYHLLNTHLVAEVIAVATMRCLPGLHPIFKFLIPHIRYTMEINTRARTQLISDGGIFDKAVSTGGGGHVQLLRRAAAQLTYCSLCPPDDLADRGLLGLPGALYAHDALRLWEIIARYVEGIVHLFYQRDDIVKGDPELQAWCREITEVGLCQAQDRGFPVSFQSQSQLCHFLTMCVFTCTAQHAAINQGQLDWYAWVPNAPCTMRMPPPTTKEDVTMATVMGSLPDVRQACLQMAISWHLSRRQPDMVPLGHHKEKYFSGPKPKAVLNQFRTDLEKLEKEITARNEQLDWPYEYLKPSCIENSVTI
For the molecule `CN(C)c1ccc(NC(=O)Cn2cnc3c2c(=O)n(C)c(=O)n3C)cc1`, the “activity change, negative = inhibition” value was -22.3% (inactive).

In the case of `CN1CCN(C(=O)c2cccc(C(F)(F)F)c2)CC1`, the “activity change, negative = inhibition” value is -6.7% (inactive).

Regarding `CN(Cc1cccs1)C(=O)C1CCC1`, the “activity change, negative = inhibition” value was 6.4% (inactive).

For `CCOC(=O)/C(=C/c1ccc(Cl)s1)c1nccn1C`, the “activity change, negative = inhibition” value was -9.62% (inactive).

With `CCN(CC)C(=O)[C@@H]1CCC[C@@H](NS(C)(=O)=O)CN(C)C(=O)C1`, the “activity change, negative = inhibition” value is -7.85% [at 176 µM] (inactive).

For the molecule `CCN(Cc1nc2ccccc2c(=O)[nH]1)C(=O)Cc1csc(-c2ccc(C)cc2C)n1`, the “activity change, negative = inhibition” value was 3.87% (inactive).

Regarding `O=C([C@@H]1C[C@H](F)CN1C(=O)Nc1cc(F)cc(F)c1)N1CCCCC1`, the “activity change, negative = inhibition” value was 5.28% (inactive).

Consider `O=C(NCC1CCOCC1)C1COc2ccccc2O1` (stereo unspecified), for which the “activity change, negative = inhibition” value was 38% (inactive).

Turning to `Cc1ccccc1C(=O)Nc1ccc2c(c1)nc(CCn1ccccc1=O)n2C`, the “activity change, negative = inhibition” value was 10.9% (inactive).

Regarding `Cc1cc(C)c(/C=N/NC(=O)c2ccccc2)c(C)c1`, the “activity change, negative = inhibition” value is -20.9% (inactive).

With `COc1ccc(C2CC(=O)NC(SCC(=O)Nc3c(C)cccc3C)=C2C#N)cc1OC` (stereo unspecified), the “activity change, negative = inhibition” value is -3.6% (inactive).

For `CNC(=O)c1cccc(NC(=O)c2cc(C3CC3)nc3ccccc23)c1`, the Potency was 39.8 µM (active).

Turning to `COc1cc(OC)cc(C(=O)OCC(=O)Nc2c(C)cccc2C(C)C)c1`, the “activity change, negative = inhibition” value was 11% (inactive).

Take `[O-]/[N+](=C\c1ccc2ccccc2n1)c1ccccc1`: the Potency was 11.2 µM (active).

In the case of `CC(=O)N1CCC(C(=O)N(C)CC(=O)Nc2ccccc2C(F)(F)F)CC1`, the “activity change, negative = inhibition” value is -4.93% (inactive).

For the molecule `COc1ccc2c(c1)CCc1c-2n[nH]c1C(=O)N1CCC(c2noc(COc3ccc(C)cc3)n2)CC1`, the “activity change, negative = inhibition” value is 28.6% (inactive).

For the molecule `CC1(C)Cc2sc3c(=O)n(Cc4ccc(Cl)cc4Cl)cnc3c2CO1`, the “activity change, negative = inhibition” value is -10.1% (inactive).

Turning to `CCOc1cc(C2c3c(-c4c(C)cc(C)cc4O)n[nH]c3C(=O)N2CCO)ccc1O` (stereo unspecified), the “activity change, negative = inhibition” value is -3.04% (inactive).

For the molecule `O=C(Nc1ccc(Cl)cc1)c1csc([C@@H]2O[C@H](CO)[C@H](O)[C@H](O)[C@H]2O)n1`, the “activity change, negative = inhibition” value is -6.1% (inactive).

On to `Cc1ccc(C(=O)N2CCC(c3nn(-c4ccccc4)c(=O)[nH]3)CC2)cc1`, for which the “activity change, negative = inhibition” value was 4.19% (inactive).

Take `Cc1ccc(NC(=O)CN2c3ccccc3CC2C)c(Cl)c1` (stereo unspecified): the “activity change, negative = inhibition” value is -14.7% (inactive).

Take `Cc1ccc(/C=C/C(=O)c2cc3ccccc3o2)s1`: the “activity change, negative = inhibition” value is -33.4% (inactive).

On to `Cc1nc(C)c(-c2csc(NCCc3ccccc3)n2)s1`, for which the Potency is 5.01 µM (active).

For the molecule `Cc1ccc(-n2ncc3c(NNC(=O)C4CCCCC4)ncnc32)cc1`, the “activity change, negative = inhibition” value was -0.144% (inactive).

As for `Cc1nn2c(c1-c1ccnn1C(C)C)N(CC1CCOCC1)CCC2`, the Potency is 12.6 µM (active).

In the case of `O=C(CSc1nnc(-c2ccccc2)c2ccccc12)c1ccc2c(c1)OCCCO2`, the Potency is 44.7 µM (active).

Regarding `O=C(Nc1ccc(Br)c2cccnc12)c1ccc(Cn2cc([N+](=O)[O-])cn2)o1`, the Potency was 15.8 µM (active).

For `O=C(Cc1ccccc1)Nc1sc2c(c1C(=O)Nc1ccc(Br)cc1)CCC2`, the “activity change, negative = inhibition” value was -16% (inactive).

For the molecule `COc1ccccc1-c1nc(N2CCN(C)CC2)c2ccccc2n1`, the Potency was 28.2 µM (active).

Regarding `CC1(c2ccccc2)N(Cc2ccc(O)cc2)C(=O)OC12CCN(Cc1ccc(C#N)cc1)CC2` (stereo unspecified), the “activity change, negative = inhibition” value is -0.847% (inactive).

As to `COCCN1C(=O)c2n[nH]c(-c3ccco3)c2C1c1ccc(O)cc1` (stereo unspecified), the “activity change, negative = inhibition” value was -7.24% (inactive).
